Where “and” joins values, the source holds several entries; their conditions need not be identical. Equal values may be shown once. This is part of a sample that, as a whole, favours compounds with a hit. Of some 83,000 tested, about 20% had one in any assay.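 How to read the values: 0–100, growth inhibition (40 = 60% inhibited); 0, no net growth; -100 to 0, cell death (-40 = 40% of starting cells died; -100 = all dead).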 Calls of active or inactive are those of the source. How the source made its calls: active means growth percent below 10; inactive means the rest.

Among the test systems are T-47D breast; BT-549 breast; MDA-MB-435 melanoma; SW-620 colon; MCF7 breast; HCT-116 colon; HCC-2998 colon; KM12 colon.
Holding throughout (test): NCI-60 one-dose screen, 48 h (100 = growth as untreated, 0 = no growth, -100 = all killed)
Conditions in all cases: 10 µM unless noted

On to `O=C(O)C(Cc1ccc(OS(=O)(=O)Cc2ccccc2)cc1)NS(=O)(=O)Cc1ccccc1` (centres undefined), for which the growth in the experiment on T-47D breast is 101% (inactive) and 99.9% (inactive); in the experiment with BT-549 breast it was 104% (inactive) and 106% (inactive); with MDA-MB-435 melanoma it was 98.7% (inactive) and 111% (inactive); in the experiment with SW-620 colon it was 105% (inactive); in the experiment with MCF7 breast, 91.4% (inactive) and 98.4% (inactive); in the experiment on HCT-116 colon, 105% (inactive) and 109% (inactive). Moreover, the growth in the experiment with HCC-2998 colon was 115% (inactive); in the experiment with KM12 colon, 101% (inactive) and 106% (inactive).

In the case of `CNc1ccc(Cl)cc1S(=O)(=O)c1ccccc1[N+](=O)[O-]`, the growth in the experiment with T-47D breast is 85.5% (inactive) and 69.2% (inactive); with BT-549 breast it was 79.5% (inactive) and 86.9% (inactive); with MDA-MB-435 melanoma it was 49.6% (inactive) and 6.48% (active); in the experiment with SW-620 colon it was 108% (inactive) and 105% (inactive); in the experiment on MCF7 breast, 94.3% (inactive) and 89.9% (inactive); with HCT-116 colon, 107% (inactive) and 90.2% (inactive). Moreover, the growth in the experiment with HCC-2998 colon was 109% (inactive); in the experiment on KM12 colon, 75% (inactive) and 95.3% (inactive).

For the molecule `COc1ccc(CCl)c(C)c1OC`, the growth with T-47D breast is 102% (inactive); in the experiment on BT-549 breast, 105% (inactive); in the experiment on MDA-MB-435 melanoma, 108% (inactive); with SW-620 colon, 101% (inactive); in the experiment with MCF7 breast it was 103% (inactive); in the experiment on HCT-116 colon, 99.6% (inactive). For the same molecule, the growth in the experiment with HCC-2998 colon was 100% (inactive); in the experiment with KM12 colon, 101% (inactive).

In the case of `O=[N+]([O-])c1ccc(NC2CCCCC2)nc1`, the growth in the experiment on T-47D breast was 102% (inactive); with BT-549 breast, 114% (inactive) and 106% (inactive); in the experiment with MDA-MB-435 melanoma, 102% (inactive) and 112% (inactive); with SW-620 colon, 103% (inactive) and 109% (inactive); in the experiment on MCF7 breast, 110% (inactive) and 102% (inactive); with HCT-116 colon it was 108% (inactive) and 101% (inactive). The growth was 105% (inactive) and 96.3% (inactive) in the experiment with HCC-2998 colon; 111% (inactive) and 103% (inactive) in the experiment on KM12 colon.

With `Clc1ccc2sc(-c3ccccc3)nc2c1`, the growth in the experiment on T-47D breast was 56.8% (inactive); in the experiment with BT-549 breast, 109% (inactive); in the experiment on MDA-MB-435 melanoma, 95.4% (inactive); with SW-620 colon it was 72.2% (inactive); in the experiment with MCF7 breast, 61.2% (inactive); with HCT-116 colon, 94.9% (inactive). For the same molecule, the growth in the experiment on HCC-2998 colon was 103% (inactive); in the experiment with KM12 colon, 104% (inactive).

Consider `CS(=O)(=O)OCC1NC(=O)C(COS(C)(=O)=O)NC1=O` (centres undefined), for which the growth was 104% (inactive) and 105% (inactive) in the experiment with T-47D breast; 78.1% (inactive) and 30.1% (inactive) with BT-549 breast; 107% (inactive) and 90.7% (inactive) with MDA-MB-435 melanoma; 106% (inactive) and 104% (inactive) with SW-620 colon; 93% (inactive) and 85% (inactive) in the experiment with MCF7 breast; 93.7% (inactive) and 93.8% (inactive) in the experiment on HCT-116 colon. Moreover, the growth is 89.7% (inactive) and 103% (inactive) in the experiment on HCC-2998 colon; 104% (inactive) and 83.9% (inactive) in the experiment on KM12 colon.

Regarding `Nc1nc(-c2ccccn2)cc(-c2cc(-c3ccccn3)nc(N)n2)n1`, the growth in the experiment with T-47D breast was 109% (inactive); in the experiment with BT-549 breast it was 117% (inactive); in the experiment with MDA-MB-435 melanoma, 119% (inactive); in the experiment on SW-620 colon, 133% (inactive); with MCF7 breast, 92.2% (inactive); with HCT-116 colon it was 111% (inactive). Moreover, the results for the growth with HCC-2998 colon and in the experiment with KM12 colon were 104% (inactive) and 107% (inactive), respectively.

Consider `OCCCc1ccccc1`, for which the growth was 112% (inactive) in the experiment with T-47D breast; 101% (inactive) in the experiment with BT-549 breast; 108% (inactive) in the experiment with MDA-MB-435 melanoma; 107% (inactive) in the experiment with SW-620 colon; 101% (inactive) with MCF7 breast; 99.5% (inactive) in the experiment with HCT-116 colon. Moreover, the growth in the experiment on HCC-2998 colon is 108% (inactive); in the experiment with KM12 colon, 109% (inactive).

In the case of `CC1=CC(=O)C=CC1=Nc1ccc(N(C)C)cc1`, the growth with T-47D breast was 69.1% (inactive) and -24.8% (active); in the experiment with BT-549 breast, 79% (inactive) and 27.8% (inactive); in the experiment with MDA-MB-435 melanoma, 59.4% (inactive) and 6.47% (active); in the experiment on SW-620 colon, 105% (inactive); in the experiment with MCF7 breast it was 89.9% (inactive) and 6.86% (active); in the experiment with HCT-116 colon, 84.3% (inactive) and 2.64% (active). Moreover, the growth in the experiment with HCC-2998 colon was 98.4% (inactive) and 59.1% (inactive); with KM12 colon, 83.4% (inactive) and 25.2% (inactive).

In the case of `CC(=O)C[n+]1ccccc1Sc1ccc(Cl)cc1`, the growth was 84.8% (inactive) in the experiment with T-47D breast; 30% (inactive) in the experiment on BT-549 breast; 78% (inactive) with MDA-MB-435 melanoma; 91.6% (inactive) with SW-620 colon; 65% (inactive) in the experiment on MCF7 breast; 81.5% (inactive) with HCT-116 colon. In addition, the results for the growth with HCC-2998 colon and with KM12 colon were 128% (inactive) and 79.2% (inactive), respectively.

`COc1cc([C@@H]2c3cc4c(cc3[C@H](O)[C@H]3COC(=O)[C@@H]23)OCO4)cc(OC)c1OC`: the growth with T-47D breast was 40.1% (inactive) and 71.1% (inactive); with BT-549 breast it was 22.3% (inactive); in the experiment with MDA-MB-435 melanoma, -23.1% (active) and -44.3% (active); in the experiment on SW-620 colon it was 16.7% (inactive) and 4.24% (active); in the experiment on MCF7 breast it was 18.4% (inactive) and 5.61% (active); with HCT-116 colon, 10.5% (inactive) and -40.7% (active). The growth is -10.3% (active) and -60.9% (active) in the experiment with HCC-2998 colon; 28.4% (inactive) and -3.9% (active) in the experiment on KM12 colon.

As to `O=C1CCC(=O)N1CC1CC2CCC1C2` (centres undefined), the growth is 100% (inactive) and 79.2% (inactive) with T-47D breast; 90.1% (inactive) in the experiment with BT-549 breast; 93.3% (inactive) and 95.9% (inactive) with MDA-MB-435 melanoma; 104% (inactive) and 100% (inactive) in the experiment with SW-620 colon; 99% (inactive) and 95.9% (inactive) in the experiment with MCF7 breast; 106% (inactive) and 90.5% (inactive) in the experiment on HCT-116 colon. In addition, the growth in the experiment with HCC-2998 colon was 106% (inactive); in the experiment with KM12 colon, 107% (inactive) and 100% (inactive).

In the case of `CC1=CC(=O)c2cccc(NC3=NCCO3)c21`, the growth was 90.3% (inactive) in the experiment on T-47D breast; 101% (inactive) in the experiment on BT-549 breast; 98.4% (inactive) in the experiment on MDA-MB-435 melanoma; 95.2% (inactive) with SW-620 colon; 98.6% (inactive) in the experiment on MCF7 breast; 97.9% (inactive) in the experiment on HCT-116 colon. In addition, the values for the growth in the experiment with HCC-2998 colon and in the experiment on KM12 colon were 104% (inactive) and 97.7% (inactive), respectively.

Source of the values: PubChem BioAssay (NCI).
